Screens deposited in PubChem BioAssay by Broad Institute.
Compounds with a hit are over-represented: about 2% of the library has one in this group of screens.
p53 PUMA act: mutant p53 pathway reactivation. activation, % at 9.98 µM. 1.5% of 28,000 active. SW480 PUMA-promoter luciferase; in the data active means activation above about 52%
STK33 inh: blocks human STK33 kinase activity; Q9BYT3; ADP-Glo luminescence, MBP substrate; inhibition, % at 12.5 µM; 0.44% of 27,000 active; in the data active means inhibition above about 20%
ID4 SMM: binds human ID4 protein on microarray | calls only | AID 624137 | P47928 | 1.2% of 31,000 active | small molecule microarray, Flag-ID4 binding, fluorescence F/B; call rule not given here;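 further: a binder raises fluorescence above local background on the spot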
Target sequence (P47928 whole entry, looked up): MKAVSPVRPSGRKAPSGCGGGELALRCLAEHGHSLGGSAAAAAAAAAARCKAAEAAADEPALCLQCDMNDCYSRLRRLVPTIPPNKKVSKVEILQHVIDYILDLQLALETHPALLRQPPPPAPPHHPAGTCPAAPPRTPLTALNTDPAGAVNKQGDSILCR
Of the large screens only hits and unclear results are named; the others gave an inactive call.

O=C1NCc2c1c1c3ccccc3[nH]c1c1[nH]c3ccccc3c21	STK33 inh 64.0 (no result: ID4 SMM)
Cc1cccc(NC(=O)c2cc(NC(=O)CCC(=O)O)ccc2N2CCOCC2)c1	ID4 SMM active
Cc1nc(-c2ccccc2)sc1C(=O)C1C(=O)C(=O)N(CCN(C)C)C1c1ccccc1 (stereo not drawn)	none
O=C1N=C(c2cccc(O)c2)c2ccccc2Nc2ccccc21	none (no result: p53 PUMA act, ID4 SMM)
O=C(C[C@H]1CC[C@H](NC(=O)C2CCC2)[C@H](CO)O1)NCCCN1CCOCC1	none (no result: p53 PUMA act, STK33 inh)
COc1cc(/C=C2\Oc3cc(O)ccc3C2=O)ccc1O	STK33 inh 78 (no result: p53 PUMA act, ID4 SMM)
COc1ccc(CCNS(=O)(=O)c2ccc(OC)c(Cl)c2Cl)cc1OC	none
COc1ccc(N2C(=O)CC(SCCc3nc4ccccc4[nH]3)C2=O)cc1 (stereo not drawn)	none
O=C(NCc1ccccn1)Nc1ccccc1Cl	p53 PUMA act 142.8
COC(=O)c1c(N)c(C#N)c2n1CCC2	none (no result: STK33 inh)
CCOC(=O)c1c(NC(=O)c2nc3ncccn3n2)sc2c1CCC(C)C2 (stereo not drawn)	none
COc1ccc(-c2cc(=O)c3c(OC)c(OC)c(OC)c(OC)c3o2)cc1OC	none (no result: p53 PUMA act)
Cc1ccc(C2SCC(C(=O)O)N2C(=O)c2cccc(Cl)c2)cc1 (stereo not drawn)	none (no result: STK33 inh)
COC(=O)CCCCCCC(=O)Nc1ccc(C2OC(CSc3ccccn3)CC(c3ccccc3)O2)cc1 (stereo not drawn)	none (no result: p53 PUMA act)
CC(NC(=O)Cn1c(-c2nonc2N)nc2ccccc21)c1ccccc1 (stereo not drawn)	none
CCC(CCC(=O)Nc1ccccc1[N+](=O)[O-])C(=O)O (stereo not drawn)	none
COc1ccc([C@H]2Oc3cc(O)cc(O)c3C(=O)[C@@H]2O)cc1	none (no result: ID4 SMM)
O=c1c2c3c(sc2ncn1/N=C/c1cc(Br)ccc1O)CCCC3	none (no result: STK33 inh)
COC(=O)c1ccc(OCC(=O)Nc2cc(OC)ccc2OC)c(OC)c1	none
O=c1cc(-c2ccccc2)n(-c2ccccc2)cn1	none (no result: p53 PUMA act, ID4 SMM)
C[C@H](CO)N1C[C@H](C)[C@H](CN(C)CC2CCCCC2)OCc2cn(nn2)CCCC1=O	none (no result: p53 PUMA act)
CC(C)OC(=O)CSc1nc2c(cc1C#N)CCCCC2	p53 PUMA act 98.1
Cn1c(SCC(=O)Nc2ccc(F)cc2)nnc1-c1ccc([N+](=O)[O-])cc1	STK33 inh 26.5
Cc1ccc(NC(=O)CN(c2cccc(F)c2)S(C)(=O)=O)cc1Cl	none
C=C1CC(O)C2C(=C)C(=O)OC2C2C(=C)C(OC3OC(CO)C(O)C(OC(=O)/C=C/c4ccc(O)c(O)c4)C3O)CC12 (stereo not drawn)	none
O=C1/C(=C/c2ccc(N3CCOCC3)cc2)CCC1C1CCCC1 (stereo not drawn)	p53 PUMA act 65.5 (no result: STK33 inh)
COc1ccc(Nc2nc(N)nc(CSc3nccn3C)n2)cc1	none
Cn1nnc2cc(NC(=O)NCc3ccco3)ccc21	none
c1ccc2[nH]c(SCCCN3CCCCC3)nc2c1	ID4 SMM active (no result: STK33 inh)
CC(=O)OC[C@@]12C(=O)C[C@@H](C)[C@]3(C[C@@H](c4ccoc4)OC3=O)[C@H]1CC[C@H](O)[C@]21CO1	none
C[C@H](CO)N1C[C@H](C)[C@@H](CN(C)C(=O)Nc2ccccc2)Oc2ccc(NC(=O)Cn3cnnn3)cc2CC1=O	ID4 SMM active (no result: STK33 inh)
O=C1C=CC(=O)c2c(O)c(Cl)c(Cl)c(O)c21	STK33 inh 22 (no result: ID4 SMM)
COc1ccc(OC)c(NC(=O)c2c(NC(=O)c3ccco3)sc3c2CCC3)c1	none
COc1ccc(-c2cnc3c(c2)C(=O)N([C@H](C)CO)C[C@@H](C)[C@H](CN(C)Cc2ccccn2)O3)cc1	ID4 SMM active (no result: STK33 inh)
CSc1ccccc1NC(=O)CSc1nccn1C	none
CCOC(=O)c1cc(-c2ccccc2)sc1NC(=S)Nc1cnccn1	none
COc1ccc(S(=O)(=O)N(CC(=O)O)c2ccc(F)cc2)cc1	none
CC(C)(C)c1ccc(C(=O)NCCNc2ccccc2[N+](=O)[O-])cc1	p53 PUMA act 113.6
C=CCN1CCN(c2nc3ccccc3nc2C#N)CC1	ID4 SMM active
Cc1ccc(NC(=O)CSC2CC(=O)N(c3ccc(Br)cc3)C2=O)cc1Cl (stereo not drawn)	none
COc1ccc(NC(=O)c2ccc(OC(C)C(=O)Nc3ccccc3C(F)(F)F)cc2)cc1Cl (stereo not drawn)	none
CC1(C)CC(=O)c2c(O)cc(OCC(=O)c3ccccc3)cc2O1	p53 PUMA act 62.3
C[C@@H]1CN([C@@H](C)CO)C(=O)c2cc(/C=C/c3ccccc3)cnc2O[C@H]1CN(C)C(=O)Nc1ccccc1F	ID4 SMM active (no result: STK33 inh)
O=C(COc1ccc(I)cc1)Nc1cc(C(=O)O)cc(C(=O)O)c1	ID4 SMM active
Cc1ccc(Cl)cc1N(CC(=O)O)S(C)(=O)=O	none
Cc1nnc(SCc2nc(N)nc(Nc3ccc4ccccc4c3)n2)s1	p53 PUMA act 96.7
O=C(COc1ccc([N+](=O)[O-])cc1)Nc1cccc(NC(=O)c2ccccc2Cl)c1	none
CS(=O)(=O)N(CC(=O)NC1CCCCCC1)c1ccc(F)cc1	none (no result: p53 PUMA act, ID4 SMM)
